{
  "source": "PubChem BioAssay (NCI)",
  "note": "Several values for one entry are separate records, joined by “and”; a condition that tells them apart may be missing. Equal entries are not always repeated. About 83,000 compounds went through this panel and 20% of them were active in at least one assay; those are over-represented in the sample as a whole.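 Activity criterion: percent growth below 10, measured after cells in 96-well plates were exposed to a single compound concentration for 48 hours.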 Unmarked numbers belong to inactive results. Activity calls are given as the source filed them.",
  "data": [
    {"test_system": "MDA-MB-468 breast", "test": "NCI-60 one-dose screen, 48 h (100 = growth as untreated, 0 = no growth, -100 = all killed)", "settings": "10 µM unless noted", "values": [
      {"smiles": "COc1ccc2c(OCc3nnc4ccc(-c5ccccc5)nn34)ccnc2c1", "growth": "97.2% [2.5 µM]"},
      {"smiles": "Cc1cc(/C=C/c2ccc3cc(N(C)C)ccc3[n+]2C)c(C)n1-c1ccccc1", "growth": "-81.9% (active)"},
      {"smiles": "C=C(NC(=O)C(=C)NC(=O)c1csc(C2=NC3c4csc(n4)C4NC(=O)c5csc(n5)C(C(C)(O)C(C)O)NC(=O)C5CSC(=N5)C(=CC)NC(=O)C(C(C)O)NC(=O)c5csc(n5)C3(CC2)NC(=O)C(C)NC(=O)C(=C)NC(=O)C(C)NC(=O)C(C(C)CC)NC2C=Cc3c(C(C)O)cc(nc3C2O)C(=O)OC4C)n1)C(N)=O", "note": "(stereo unspecified)", "growth": "-55.6% (active)"},
      {"smiles": "CCOc1c(OC)cc2c(c1O)C(=O)N[C@@H]1[C@@H](O)[C@@H](O)[C@H](O)C[C@@H]21", "growth": "94.9%"},
      {"smiles": "O=S=Nc1ccc([N+](=O)[O-])cc1", "growth": "103%"},
      {"smiles": "CCOC(=O)C1=C(C)NC(C)=C(C(=O)OCC)C1", "growth": "97.7% and 86.9%"},
      {"smiles": "COc1cc(C(=O)Nc2cc(O)c(CC=C(C)C)c(O)c2)cc2c1O[C@]1(C)CC[C@@H](O)C(C)(C)[C@H]1C2", "growth": "36.3%"},
      {"smiles": "COc1ccc(-n2nc(C(=O)NCC(=O)O)nc2-c2ccccc2)cc1", "growth": "115%"},
      {"smiles": "O=S(=O)(NCCNc1cc(-c2cn(-c3ccccc3)nc2-c2ccccc2)ccn1)c1cccc2ccccc12", "growth": "36.6%"},
      {"smiles": "CC(=O)c1nc2ccccc2n1CC(=O)c1cccc(Cl)c1", "growth": "32.7%"},
      {"smiles": "O=C1OCC2=C1C(c1cccc(C(F)(F)F)c1)c1cc3c(cc1N2CCO)OCO3", "note": "(stereo unspecified)", "growth": "-5.36% (active)"}
    ]}
  ]
}
